Test results published in the supplement of paper PMC6555819.

system: VDR:RXRa (NR concentration 270 nM, RXRa partner concentration 90 nM); experiment: PBM binding z-score (relative to random genomic background probes); higher = stronger binding; sequences stand for … in GC…GCGATTGACAGCGTAGAATGAAGG
Method: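 Protein-binding microarray (Agilent 4x180K custom design, double-stranded 60-nt probes: 5' GC cap, 34-nt variable region, 24-nt constant primer region; full probe sequence given). Purified or IVT nuclear receptor:RXRα heterodimers (3:1 NR:RXRα, mostly 270:90 nM) or homodimers were incubated for 1 h in PBS with 2% milk and no ligand, then detected with Alexa488 antibodies. Fluorescence from o1-orientation probes (~5 replicates averaged) was converted to z-scores against 500 random hg19 background probes. Variable regions are seed direct-repeat (DR0–DR5) sites, all their single-nucleotide variants and half-site ablations.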

Sequence	PBM binding z-score
TCTGCTAGATCAGTTGGTCAGCTAACGAGCTGCC	-0.706
CGTCCAAGGTCATCAGGTCAGTGAAAGCGACGTG	5.43
TCATATAGGTAAATGCTATGTGAAAGTCCGATCT	0.852
GGAACGAGGGCATTCGAGTTAATAGCATGGCGAT	2.35
TCTAGTTGGTCAAAGGTCACAGACTCGAAATGCG	5.45
AGAAAGAGGTTAAGATCAGGGAAACAGAATACAT	1.25
TCTGGTAGATCAAGCAGGTTAAGAAAGCCTGAGT	0.122
ATATGTAGGTTACATCCGGGTCATTAAGGCTATG	4.54
TCTAGCAGGCCAGGGGGTCACTCAAGAGGTACGG	4.25
TCGAGTAGGTTAGTCGGGGGATTCAGCCAACATA	0.946
TGAATGATGTTAAAGATCAGGGAACGTGGCGTCG	-0.0975
ACTATTAGTTGAGACGAGGGCAACCGATAGGTTG	0.889
CAAACTAGATCAAGGTCAAAGTCGGTTTGTGCCA	4.12
GCTTACGGGTCAAAGGTTATATCATGAATAGAAT	5.71
AGAATGAGGTTACCAAAGATCAGGGATACGCTTG	1.39
CGTCCAATGTCAGAGAGGTCAGTGAATGCCGAGT	5.22
CGAACTAGGTCAAGGACAGTGCATCTCCGCACGC	2.39
TAGCCTAGGTCATTGGGTCAGTATAGTACGCATC	4.26
CCGACTGGAGCAAGGTTACCATAACGCACAGCCA	0.139
TCTTGTATATCAGCAGGTTAAGAAAGCTGGCCAA	0.851

Sequence	PBM binding z-score
CCGAGTAGGTTATGGGGCATCCAGGCAACGGTGA	-0.0665
TCTCGGAGGACACGAAGGCCAGAGCTTTCCAGAG	-0.411
CCGACTGGCGCAAAGGTTACCATACTCAGTACGA	0.854
CGAACTAGGTCGTTGACAGGACAGTGAATAGTAA	0.71
TCATATAGTTAAAGGTGAAAGTCGAACGATATGA	1.2
TCTAGCAGGCCAGAGGGTCACACAAGAGGTACGG	2.26
GCTAGCAGCCCATTTGGGTCACTCAATGACGGGC	-0.389
CGTCCAAGGTCATAGCAGGTCAGTGAAGACAGAT	5.93
TCATATATGTAATACAGGTGAAAGTCGGCATCTA	0.899
GATACAGGGTCAGCTAGAGCCCAGAGTATGGAAA	2.26
TAGCCTAGGTCATTGGGCCAGTACAGTACGCATC	2.19
TCGAGTAGGTTACCAATGGGGCACTCAGCTTTCT	0.142
ATCTCTAGGTAACCAAGTTCAGCGAATGCCGAAC	4.31
TCTCGGAGGACACGAAGGTCAGGGCTTTCCAGAG	2.24
GCTGCTAGGTCAGGTTTGTCAGCTAACGGGTACG	0.236
AGTCAACGTTCACTAGGTAACGTAAGATTCAGCT	-0.186
AGTCAAAGTTCACTAGGTAACGTACGATTCAGCT	4.24
CTCGAACGGTCGGTTGAGGTGAGTATACGGATAA	-0.265
CCTCGGGGGACAACAGGAGGTCAGAGCTGCCAGA	2.71
CGTCAAAGTTCAACTAAGGTACCGTAAAGCACGC	4.4
